# Measured values taken from PubChem BioAssay.
# Calls of active or inactive are those of the source.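 How the source made its calls, unless noted: active means fluorescence slope after compound addition differing from the mean of all screened samples at 99.7% confidence, in either direction; inactive means the rest.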
# Columns and labels:
# [1] = inhibitors of TNFa-induced NFkB p65 translocation, primary screen, imaging, HUVEC, MLSMR starter and 10KST1 sets (AID 438;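 active means inhibition above 20% together with a positive visual image hit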;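 further: compound added about 3h40 before a 20 min TNFalpha stimulation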;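 on inhibition: signal is the nuclear over cytoplasmic p65 intensity ratio per well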); conditions: HUVEC TNFa-induced p65 nuclear translocation; cell count: measured here: nuclei count (cytotoxicity indicator), at 2.08 µM; inhibition: at 2 µM, stronger effect = higher value, 0% TNFa-plus-vehicle, 100% no-TNFa wells
# [2] = reduction of polyQ htt aggregates in cells – imaging, exon1htt(103Q)mCFP cells, high-content imaging, primary screen (AID 483;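 active means visual image review flags a hit and inhibition of aggregation exceeds 20%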;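 further: compound exposure lasted 3 days before fixation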;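 on nuclei count: percent of the per-plate median nuclei count of sample wells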); conditions: exon1htt(103Q)mCFP cell line, aggregate imaging, at 2 µM; inhibition of aggregation: stronger effect = higher value; nuclei count: measured here: cell count, toxicity
# [3] = endothelial E-selectin expression blockers – imaging, HUVEC, immunofluorescence, MLSMR starter and 10KST1 sets, primary screen (AID 487;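 active means visually confirmed hit in the image check and inhibition above 20%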;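 on inhibition: signal is fraction of cell area covered by stained E-selectin grains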;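 on nuclei count: 100% = median nuclei count of all wells on the same plate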); conditions: HUVEC TNFalpha-induced E-selectin immunofluorescence imaging, at 2 µM; inhibition: stronger effect = higher value; nuclei count: measured here: cell number, toxicity
# [4] = target: Voltage-gated potassium channel subunit beta-2 (Rattus norvegicus) (UniProt P62483); assay: inhibitors of rat Kvbeta2 reductase activity – biochemical, NADPH fluorescence, primary screen (AID 622;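 active means fluorescence slope higher than the sample average by over 3 SD, cut at about -0.22 in these data, passing the limit was not always enough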;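 further: slope of raw intensity against log time taken from 70 to 1610 s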); conditions: recombinant KvBeta, 4-cyanobenzaldehyde reduction, at 10 µM, stronger effect = higher value
# Sequence of Voltage-gated potassium channel subunit beta-2 (Rattus norvegicus) (P62483 whole entry, looked up): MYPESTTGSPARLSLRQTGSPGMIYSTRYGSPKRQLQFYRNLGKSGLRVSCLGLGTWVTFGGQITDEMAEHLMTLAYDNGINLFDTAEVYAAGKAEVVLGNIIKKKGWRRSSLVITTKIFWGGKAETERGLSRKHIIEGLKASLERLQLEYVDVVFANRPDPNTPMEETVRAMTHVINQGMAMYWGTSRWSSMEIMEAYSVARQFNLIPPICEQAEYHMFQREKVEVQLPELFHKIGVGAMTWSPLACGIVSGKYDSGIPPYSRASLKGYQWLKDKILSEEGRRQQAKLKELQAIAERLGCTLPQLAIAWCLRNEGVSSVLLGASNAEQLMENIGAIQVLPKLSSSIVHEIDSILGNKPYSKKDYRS
# [5] = target: Voltage-gated potassium channel subunit beta-2 (Rattus norvegicus) (UniProt P62483); assay: enhancers of rat Kvbeta2 NADPH turnover – biochemical, NADPH fluorescence, primary screen (AID 623;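 active means NADPH fluorescence slope more negative than the mean of all samples by about 3 SD, 99.7% confidence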;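 further: fluorescence intensity change per second fitted from 20 to 320 s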); conditions: Recombinant KvBeta, NADPH fluorescence decrease slope, 10 min; at 10 µM; stronger effect = lower value
# [6] = target: Alpha-2C adrenergic receptor (Homo sapiens) (UniProt P18825); assay: compounds altering alpha2C-coupled GIRK flux – cell-based, HEK293 alpha2C/GIRK1/2, thallium flux, primary screen (AID 624); conditions: thallium flux BTC fluorescence, at 10 µM, actives lie on both sides;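 further: slope of fluorescence ratio to pre-addition baseline per second over 15 to 24 s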
# Sequence of Alpha-2C adrenergic receptor (Homo sapiens) (P18825 whole entry, looked up): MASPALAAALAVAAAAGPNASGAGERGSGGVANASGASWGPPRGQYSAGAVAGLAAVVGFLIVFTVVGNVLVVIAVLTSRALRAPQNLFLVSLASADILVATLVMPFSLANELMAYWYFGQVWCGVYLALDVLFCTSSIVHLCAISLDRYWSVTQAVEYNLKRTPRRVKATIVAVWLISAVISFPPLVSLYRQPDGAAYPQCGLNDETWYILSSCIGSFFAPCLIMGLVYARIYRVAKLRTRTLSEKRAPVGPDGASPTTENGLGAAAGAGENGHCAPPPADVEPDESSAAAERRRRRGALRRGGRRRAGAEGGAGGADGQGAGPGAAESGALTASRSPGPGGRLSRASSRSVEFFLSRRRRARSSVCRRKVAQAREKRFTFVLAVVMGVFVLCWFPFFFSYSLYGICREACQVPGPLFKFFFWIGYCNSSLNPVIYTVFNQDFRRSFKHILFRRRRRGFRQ
# [7] = blockers of RIG-like receptor reporter activation – cell-based, Sendai virus stimulus, luciferase, 10K MLSCN set, TLR/RLR signaling modifier project, primary screen (AID 602276;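 active means inhibition at or above 50% at 10 µM; inactive means inhibition below 50%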;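 further: firefly luciferase from ISG56 promoter only with Renilla not read in this screen; 0% = Sendai virus plus DMSO and 100% = medium plus DMSO without virus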); conditions: HEK293 RL24 IRF3 luciferase reporter, at 10 µM, stronger effect = higher value
# [8] = TLR3 IRF3 reporter activation blockers – cell-based, poly I:C stimulus, luciferase, 10K MLSCN set, primary screen (AID 602277;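 active means inhibition of the reporter signal at or above 50%; inactive means inhibition below 50%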); conditions: HEK293-TLR3 RL24 IRF3 luciferase reporter, at 10 µM, stronger effect = higher value
Structure (SMILES),cell count [1],inhibition [1],inhibition of aggregation [2],nuclei count [2] [%],inhibition [3],nuclei count [3] [%],fluorescence slope [4],NADPH fluorescence slope [5],slope [6],inhibition [7],inhibition [8]
COc1ccc(C2=NOC(C(=O)Nc3cc(Br)ccc3O)C2)cc1OC (stereo not drawn),672,-12.2% (inactive),-2.8% (inactive),102,-73.1% (inactive),106,-0.459 (inactive),-3.2e-05 (inactive),0.00665 (inactive),9.82% (inactive),34.8% (inactive)
O=C(C1CCN(c2nnc(-n3cccc3)s2)CC1)N1CCOCC1,661,-2.9% (inactive),6.4% (inactive),123,-50.3% (inactive),102,-0.418 (inactive),-4.1e-05 (inactive),0.00592 (inactive),7.65% (inactive),18% (inactive)
Cc1ccc(S(=O)(=O)NC(C)C(=O)Nc2ccc(C(N)=O)cc2)cc1 (stereo not drawn),707,1.6% (inactive),1.1% (inactive),77.4,-22.5% (inactive),105,-0.521 (inactive),1.6e-05 (inactive),0.0049 (inactive),-2.81% (inactive),2.56% (inactive)
Cc1oc(-c2ccccc2F)nc1CS(=O)(=O)CC(=O)NCCCN1CCc2ccccc2C1,649,11% (inactive),16.1% (inactive),68.5,27.9% (inactive),108,-0.508 (inactive),-5.3e-07 (inactive),0.00532 (inactive),10.5% (inactive),18.8% (inactive)
O=C(CCCCCn1c(=S)[nH]c2cc3c(cc2c1=O)OCO3)N1CCN(Cc2ccccc2)CC1,494,3% (inactive),-11.1% (inactive),100,-25.7% (inactive),113,-0.476 (inactive),1.3e-05 (inactive),0.00605 (inactive),-5.45% (inactive),15.2% (inactive)
Cc1cc(C(=O)NCc2ccc(S(N)(=O)=O)cc2)cs1,321,4.7% (inactive),-10.8% (inactive),108,9.5% (inactive),91.3,-0.63 (inactive),-2.4e-05 (inactive),0.00394 (inactive),13.4% (inactive),10.9% (inactive)
COc1ccc(C2CC(C(F)(F)F)n3ncc(C(=O)NCc4cccnc4)c3N2)cc1OC (stereo not drawn),313,0.3% (inactive),8.9% (inactive),57.1,8% (inactive),91.9,-0.388 (inactive),-3.2e-05 (inactive),0.00287 (inactive),5.88% (inactive),20.9% (inactive)
CCCc1cc(-n2ccnc2)n2c(nc3ccccc32)c1C#N,571,8.7% (inactive),-11.1% (inactive),98.8,30.6% (inactive),99.8,-0.51 (inactive),1.6e-06 (inactive),0.00652 (inactive),16.6% (inactive),47.3% (inactive)
